Pf growth 96h: P. falciparum growth inhibition at 96 hours. P. falciparum luciferase reporter growth, 96 h. Potency, µM (top dose mostly 28.7 µM), for inactives: at the highest dose activity change, negative = inhibition, most hits filed as inhibitors. actives 6.9% (n = 320,000). AID 504834
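Erythrocytes infected with luciferase-expressing P. falciparum were dispensed at 2% hematocrit and 0.05% parasitemia (final), then incubated with compounds 96 hours at 37 C in 5% CO2. Luminescence after detection reagent addition reported growth.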
AMA1 RON2 block: disrupts binding of P. falciparum AMA1 to RON2; AlphaScreen AMA1-biotinylated RON2 peptide binding; actives 0.2% (n = 360,000); Potency, µM (top dose mostly 58.2 µM), for the others: at the highest dose activity change, negative = inhibition, usual class: inhibitors;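 also: 0% = vehicle wells and -100% = peptide control; nearly all actives have a fitted effect of over 45% in size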
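AMA1 (3D7) with his tag at 25 nM final met compounds first, then biotinylated RON2 peptide at 25 nM; detection used donor plus acceptor beads, 10 µg/mL apiece, read by AlphaScreen after 30 min at room temperature.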
AmpC no deterg: blocks E. coli AmpC beta-lactamase in detergent-free assay; AID 485341; AmpC nitrocefin hydrolysis, absorbance 480 nm, 0.0001% Triton; actives 0.52% (n = 330,000); Potency, µM (series often up to 57.1 µM), for the others: at the highest dose activity change, negative = inhibition, hits mostly inhibitors;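 also: plate controls were no compound for no effect and no enzyme for full effect; nearly all actives have a fitted effect of over 20% in size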
Target sequence (P00811 whole entry, looked up): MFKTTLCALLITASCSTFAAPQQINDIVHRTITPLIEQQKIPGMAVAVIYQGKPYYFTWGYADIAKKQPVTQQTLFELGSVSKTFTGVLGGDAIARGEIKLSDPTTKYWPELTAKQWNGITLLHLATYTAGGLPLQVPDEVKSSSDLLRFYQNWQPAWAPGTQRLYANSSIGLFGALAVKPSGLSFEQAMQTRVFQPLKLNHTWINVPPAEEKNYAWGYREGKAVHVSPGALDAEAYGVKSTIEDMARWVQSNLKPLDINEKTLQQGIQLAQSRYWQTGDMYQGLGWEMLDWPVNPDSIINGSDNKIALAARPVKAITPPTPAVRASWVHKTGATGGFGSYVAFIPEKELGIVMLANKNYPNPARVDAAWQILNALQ
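AmpC (5.3 nM in the dispensed reagent) in 20 mM phosphate pH 7.0 with 0.01% (detergent screen) or 0.0001% Triton X-100 was preincubated with compounds for 15 min at room temperature. Nitrocefin was then added from an 800 uM solution, and hydrolysis was followed at 480 nm.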
HCV inh: blocks hepatitis C virus | Huh7.5.1 HCVcc-Cre infection, luciferase reporter, 44 h | Potency, µM (titrated, usually from 41.8 µM), inactives show top-dose activity change, negative = inhibition, usual class: inhibitors | actives 3.4% (n = 340,000) | AID 651820
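HCVcc-Cre virus at an moi near 0.5 was added right after compound to cells cultured 4 h from seeding (1,000 cells/well). Luciferase activity was determined 44 h later, 15 min after substrate addition at RT.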
Pf growth 48h: P. falciparum growth inhibition at 48 hours (one generation). actives 5.9% (n = 310,000). Potency, µM (titrated, usually from 28.7 µM), without a hit: top-dose activity change, negative = inhibition, most hits filed as inhibitors. P. falciparum luciferase growth in erythrocytes, 48 h. AID 504832
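Parasite viability was followed by luminescence of a genomically integrated firefly luciferase. Cultures held 0.1% parasitemia at 2% hematocrit (final), incubated under 5% CO2 at 37 C.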
AmpC inh detg: inhibitors of E. coli AmpC beta-lactamase with detergent; AmpC hydrolysis of nitrocefin, absorbance 480 nm, 0.01% Triton; Potency, µM (doses to about 114 µM), for the others: at the top dose activity change, negative = inhibition, most hits filed as inhibitors; actives 0.041% (n = 370,000); AID 485294;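 also: 0% = no-compound wells and -100% = no-enzyme wells; nearly all actives have a fitted effect of over 25% in size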
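AmpC (5.3 nM in the dispensed reagent) in 20 mM phosphate pH 7.0 with 0.01% (detergent screen) or 0.0001% Triton X-100 was preincubated with compounds for 15 min at room temperature. Nitrocefin was then added from an 800 uM solution, and hydrolysis was followed at 480 nm.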
Numbers without * were called inactive; ? = inconclusive; · = no result shown; [ ] = dose if it differs, or a comment. Rows were chosen to be rich in hits. Some 11% of all compounds tested hit in one or more screens of this group. Calls follow the shape of the dose curve; as a rule, active = well fitted curve in the direction sought with a large enough effect; inconclusive = small, poorly fitted or top-dose-only effect, or another doubt; inactive = no such curve, though single readings can be large; an effect the other way counts as inactive or inconclusive. Unless noted, % is scaled to controls: 0 for no effect and ±100 for the full control effect; potency is read from the fitted curve at half-maximal effect.

SMILES	Pf growth 96h	AMA1 RON2 block	AmpC no deterg	HCV inh	Pf growth 48h	AmpC inh detg
CN(Cc1cccc(Cl)c1Cl)C(=O)c1ccc(NC(=O)CC#N)cc1	14.7µM*	0.2%[2.32 µM]	-52.5%	-8.7%	-26.5%	-13.1%
COc1ccc(CNc2cccc3[nH]c(C(F)(F)F)nc23)cc1	21.4%	48.9%	-18.8%	3.16µM*	1.65µM*	3.7%
c1ccc2c(Nc3nc(-c4ccncc4)nc4ccccc34)cccc2c1	?	9.4%	2.1%	?	?	3.3%
CC1(C(=O)Nc2nnc(C(C)(C)C)s2)Cc2ccccc2C(=O)O1 (stereo not drawn)	?	4.2%	-16.4%	9.8%	-10.2%	-9.6%
NS(=O)(=O)c1ccc(CNc2nc(-c3cccnc3)nc3ccccc23)cc1	?	-6.2%	-41.4%	-22.9%	?	-13.5%
COc1ccc(C)cc1S(=O)(=O)Nc1cccc(-c2ccc(N3CCCC3)nn2)c1	·	·	·	·	·	14.2%
O=C1NC(=O)C(CCc2ccncc2)(CCc2ccncc2)C(=O)N1CCc1ccc(F)cc1	?	-1.8%	39.4%	6.1%	-45.4%	?
Cc1ccc(C(=O)COc2ccccc2N2C(=O)c3ccccc3C2=O)cc1	3.29µM*	-7.0%	-2.1%	2.8%	38.0%	?
COc1ccc(C2=C(CC(=O)O)C(=O)CC2)cc1	0.4%	10.1%[2.32 µM]	-12.3%	22.4%	24.2%	3.7%
CCc1ccc(OCC(=O)Nc2cc(-c3nc4cc(C)ccc4o3)ccc2C)cc1	·	·	·	·	·	0.1%
CCOC(=O)CSc1nc2ccccc2c(=O)n1CCc1ccc(OC)c(OC)c1	·	·	·	·	·	-7.8%
COc1cc(-c2noc(C)c2C(=O)NCCc2c[nH]c3ccccc23)cc(OC)c1OC	14.7µM*	-8.4%	-4.2%	?	?	?
CCOc1ccc(CCNC(=O)c2nn(C)c3c2CS(=O)(=O)c2ccccc2-3)cc1OCC	11.1%	-0.3%	28.0%	6.31µM*	?	-0.4%
CCc1nn2c(=O)cc(COC(=O)c3ccco3)nc2s1	·	·	·	·	·	1.4%
COc1ccccc1NS(=O)(=O)c1cc(C(=O)NCC(c2ccc(F)cc2)N2CCOCC2)ccc1C (stereo not drawn)	?	-15.6%	116.6%	-6.8%	11.7µM*	-9.6%
O=C(NCCC1=CCCCC1)c1ccc2c(c1)N(Cc1ccccc1)C(=O)CS2	5.86µM*	-0.1%	-39.6%	?	·	-6.2%
Fc1ccc(CNC2CCN(Cc3ccccc3)CC2)cc1	1.17µM*	10.1%	-13.6%	?	9.28µM*	-10.1%
c1ccc(-c2nnc3sc(-c4ccncc4)nn23)cc1	·	0.0%	-9.9%	-4.1%	-25.8%	1.8%
O=C(O)c1ccc(/C=C(\c2nc3ccccc3[nH]2)c2nc3ccccc3s2)cc1	7.9%	10.2%	-8.3%	27.1%	5.6%	-5.2%
c1ccc(CNc2nc(-c3cccnc3)nc3ccccc23)cc1	8.28µM*	-2.4%	-30.6%	?	9.28µM*	-2.2%
Cc1noc(C)c1S(=O)(=O)N1CCN(c2ccccc2Cl)CC1	14.7µM*	-16.6%	-9.9%	-2.7%	?	-14.8%
COc1ccc(CCNCC(=O)Nc2ccccc2C(F)(F)F)cc1	-27.8%	17.2%	-2.9%[11.4 µM]	-17.3%	13.1µM*	-8.8%
CCC(C)Sc1ccc([C@H]2N[C@@](Cc3ccccc3)(C(=O)OC)[C@H]3C(=O)N(CC)C(=O)[C@@H]23)cc1OC (stereo partly drawn)	?	6.5%	77.1%	6.3%	3.29µM*	-10.1%
C=CCn1c(=O)c(C(=O)NC2CC2)c(O)c2cc(OC)c(OC)cc21	11.7µM*	0.0%	-14.3%	-12.0%	4.8%	-2.1%
Cc1ccc(Cl)cc1N1CCN(C(=O)C2CCCN(S(=O)(=O)c3cnc[nH]3)C2)CC1 (stereo not drawn)	?	6.1%	190.9%	10.2%	?	4.2%
SMILES	Pf growth 96h	AMA1 RON2 block	AmpC no deterg	HCV inh	Pf growth 48h	AmpC inh detg
Cc1csc2nc(COc3ccc(NC(=O)COc4ccc(F)cc4)cc3)cc(=O)n12	·	·	·	·	·	-4.4%
COc1cc(OC)cc(C(=O)NCCc2csc(-c3ccc(C(F)(F)F)cc3)n2)c1	·	·	·	·	·	-1.1%
CCN(CC)C(=O)c1nn(-c2ccccc2)c2c1C1CCC2(C)C1(C)C (stereo not drawn)	?	-10.7%	135.6%	12.6µM*	?	6.6%
O=C(c1nc(-c2ccc(Cl)cc2)n2c1CCCCC2)N1CCN(c2ccccc2F)CC1	·	·	·	·	·	14.1%
Cc1n(CC(O)COC2CCCCC2)c2ccccc2[n+]1C (stereo not drawn)	26.7%	2.3%	-12.8%	18.8%	6.57µM*	-6.7%
S=C(Nc1ccc(Cl)cc1Cl)NC1CCN(Cc2ccccc2)CC1	?	-9.1%	-14.1%	?	?	-10.2%
COc1ccc(Cl)cc1NC(=O)c1cc(C)nn1-c1ccccc1	·	·	·	·	·	19.6%
